From PubChem BioAssay
This is a sample that favours compounds with a hit; in the whole collection about 3.8% have one here.
GLS inh = glutaminase GLS (human) inhibition; AID 624170; GLS enzymatic activity, qHTS titration; Potency, µM (top dose mostly 45.5 µM), without a hit: top-dose activity change, negative = inhibition, most hits filed as inhibitors; hit rate 0.21% among 410,000
Target sequence (O94925 whole entry, looked up): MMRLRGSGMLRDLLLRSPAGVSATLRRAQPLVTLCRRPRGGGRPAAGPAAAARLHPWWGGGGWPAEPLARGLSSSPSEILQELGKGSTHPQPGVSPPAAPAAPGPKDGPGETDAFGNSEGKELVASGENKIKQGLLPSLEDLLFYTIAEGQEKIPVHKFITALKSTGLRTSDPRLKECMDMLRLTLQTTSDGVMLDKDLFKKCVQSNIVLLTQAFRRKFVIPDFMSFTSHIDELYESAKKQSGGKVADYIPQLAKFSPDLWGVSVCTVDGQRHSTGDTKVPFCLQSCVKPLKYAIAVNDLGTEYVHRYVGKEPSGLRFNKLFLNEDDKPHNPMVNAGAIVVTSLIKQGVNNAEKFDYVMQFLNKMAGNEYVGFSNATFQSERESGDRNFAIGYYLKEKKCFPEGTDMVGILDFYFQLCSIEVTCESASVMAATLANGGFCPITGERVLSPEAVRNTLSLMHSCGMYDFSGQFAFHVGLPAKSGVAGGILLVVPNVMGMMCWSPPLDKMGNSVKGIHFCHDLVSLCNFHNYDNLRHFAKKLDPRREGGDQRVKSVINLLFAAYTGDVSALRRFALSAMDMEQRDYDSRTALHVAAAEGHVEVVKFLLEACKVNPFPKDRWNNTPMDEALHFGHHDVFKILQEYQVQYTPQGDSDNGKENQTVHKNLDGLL
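Read-out is an Amplex red fluorescence increase coupled through glutamate oxidase and HRP, measured before and after 30 min room-temperature incubation. hKGA is in 45 mM KH2PO4 (pH 8.2) with 0.02% Tween-20; glutamine added as 1mM solution.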
TrxR1 inh = inhibitors of rat thioredoxin reductase 1; Potency, µM (doses to about 114 µM), for inactives: top-dose activity change, negative = inhibition, hits mostly inhibitors; hit rate 1% among 390,000; O89049; recombinant rTrxR1, NADPH fluorescence consumption, selenite substrate; also: nearly all actives have a fitted effect of over 65% in size
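Rat TrxR1 (90 nM in the dispensed reagent) was pre-reduced with 400 uM NADPH for 5 min at room temperature, then incubated with compound for 15 min. After 400 uM selenite was added, NADPH fluorescence (Ex 340/Em 450 nm) was followed for 8 min.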
VDR inh = inhibitors of human vitamin D receptor; VDR-SRC2-3 peptide fluorescence polarization, 2 h; hit rate 0.93% among 400,000; AID 504847; P11473; Potency, µM, without a hit: max response, negative = inhibition, usual class: inhibitors
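After 23 nl compound addition and a short centrifugation, plates sat for 2 hours at ambient temperature; polarization of fluorescence then indicated loss of VDR binding to peptide SRC2-3.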
TrxR1 substrate = is turned over as a substrate by rat TrxR1. purified TrxR1 substrate turnover, NADPH consumption readout. Potency, µM (doses to about 114 µM), without a hit: at the top dose activity change, negative = substrate turnover. hit rate 0.01% among 390,000. AID 588456; also: nearly all actives have a fitted effect of over 50% in size
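Rat TrxR1, dispensed at 90 nM, was prereduced with 400 uM NADPH (final) for 5 min at ~22 deg C, then incubated with compound 15 min before 400 uM selenite. A first-read NADPH fluorescence drop versus no-compound background flagged substrates.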
Sfp inh = Sfp phosphopantetheinyl transferase inhibition; Q9F4F7; Biochemical Sfp PPTase activity, qHTS; Potency, µM, without a hit: largest response in the series, negative = inhibition, usual class: inhibitors; hit rate 3.5% among 310,000; AID 1490;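 also: the enzyme is Sfp with the accession as filed and its product quenches rhodamine fluorescence; 0% = enzyme reaction without inhibitor and -100% = no enzyme wells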
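Reaction rates are the 30-min fluorescence difference (ex 525, em 598 nm) in wells containing 15 nM Sfp, 5 uM rhodamine-CoA and 12.5 uM BHQ-2-YbbR at pH 7.6 with 10 mM MgCl2.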
GCN5L2 inh = inhibitors of human GCN5L2 histone acetyltransferase | GCN5L2 HAT assay, ThioGlo1 CoA-SH fluorescence | Potency, µM (highest dose often 58.9 µM), without a hit: at the top dose activity change, negative = inhibition, usual class: inhibitors | hit rate 0.21% among 390,000
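Free CoA generated was detected with ThioGlo1 (50uM) fluorescence at Ex340nm/Em540nm, read immediately and after 20 min at room temperature. Enzyme, 20 nM in HEPES pH 7.5 buffer, saw compounds 15 min before adding 75uM H3(1-25) peptide and 70uM acetyl-CoA.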
* hit, by the source's call; ? = inconclusive; . = no result given; [ ] = another dose, or the depositor's remark. Calls follow the shape of the dose curve; as a rule, active = well fitted curve in the direction sought with a large enough effect; inconclusive = small, poorly fitted or top-dose-only effect, or another doubt; inactive = no such curve, though single readings can be large; an effect the other way counts as inactive or inconclusive. Unless noted, % is scaled to controls: 0 for no effect and ±100 for the full control effect; potency is read from the fitted curve at half-maximal effect.

SMILES	GLS inh	TrxR1 inh	VDR inh	TrxR1 substrate	Sfp inh	GCN5L2 inh
CCCCNC(=O)Nc1ccccc1C(=O)Nc1ccc(OC)cc1	3%	2%[57.1 µM]	17%	6%[57.1 µM]	5%	-4%[0.501 µM]
COC(=O)/C=C1/N/C(=N\c2nc(C)cc(C)n2)N(c2ccc(C)c(C)c2)C1=O	13%	-5%[57.1 µM]	-15%	2%[57.1 µM]	-9%	3%
O=C(c1ccc(C(F)(F)F)cc1)N(CCCn1ccnc1)C(c1ccccn1)c1nc2ccccc2[nH]1 (stereo not drawn)	-5%	.	.	.	.	.
Cc1cc(C)c(S(=O)(=O)c2ccccc2C)c(Cl)n1	13µM*	14%	17%	-3%	18%	-4%
Cc1ccc(Cn2ccc(=O)c(OCc3c(Cl)cccc3Cl)c2C)cc1	8%	2%	5%	-1%	18µM*	0%
Cc1ccc2nc3c(cc(C(N)=S)c(=N)n3CCCOC(C)C)c(=O)n2c1	1%	31%	?	252%	45µM*	-4%
CCc1nnc(N/N=C/c2cccs2)n1N	-4%	0%	3%	-17%	?	-1%
Fc1ccc([C@@H]2Nc3ccccc3[C@@H]3C=CC[C@@H]32)cc1	3%	28µM*	-11%	2%	.	-13%
Cc1ccc(-c2ccc(CCC(=O)O)n2-c2cccc(C(=O)O)c2)cc1	32%	?	-17%	9%	-20%	1%
O=C1NC(=Nc2ccccc2Cl)S/C1=C\c1cccc([N+](=O)[O-])c1O	15%	-7%	79µM*	-7%	-23%	-4%
Cc1ccccc1NC(=O)Cn1nc(C)c2ccccc2c1=O	22%	9%	-19%	7%[57.1 µM]	9%	-4%
COc1ccc(C2=Nc3cccc4cccc(c34)N2)cc1	4%	-21%	-12%	4%	13%	-4%
COc1cccc(CN2c3ccc(Br)cc3C(=O)CS2(=O)=O)c1	20%	2.2µM*	-7%	-2%	.	?
O=C(/C=C/c1ccco1)NCC(=O)N/N=C/c1ccc(Cl)cc1	13%	-21%	7%	1%	1%	-4%
Cc1ccc(S(=O)(=O)c2nc(-c3ccco3)oc2SCC(N)=O)cc1	-12%	79µM*	-4%	?	1%	1%
O=C(/N=C1\NC(=O)C(F)(C(F)(F)F)S1)NC1CCCCC1 (stereo not drawn)	-7%	25µM*	50µM*	-7%	13µM*	-8%
CCCCCCC(=O)N(O)C1CC(=O)N(c2ccc(Br)cc2)C1=O (stereo not drawn)	62%	22µM*	?	-3%	22µM*	-23%
CCc1cc2c(=O)n(Cc3ccco3)c(SCC(=O)N(C)C3CCS(=O)(=O)C3)nc2s1 (stereo not drawn)	?	?	?	4%[57.1 µM]	7.9µM*	-18%
c1csc(CCCN2CCCCC2)c1	9%	22%[11.4 µM]	-14%	19%[57.1 µM]	.	.
CC[C@H](C)[C@@H]1NC(=O)[C@H](Cc2ccc(O)cc2)NC(=O)[C@@H](N)CSSC[C@@H](C(=O)N2CCC[C@H]2C(=O)N[C@@H](CC(C)C)C(=O)NCC(N)=O)NC(=O)[C@H](CC(N)=O)NC(=O)[C@H](CCC(N)=O)NC1=O	.	.	-1%	.	7%	3%
COc1cnc(-c2ccccn2)nc1Oc1ccccc1	4%	19%[57.1 µM]	21%	-2%[57.1 µM]	7%	-10%
O=C1CC(c2ccc(O)c(O)c2)Oc2cc(O)cc(O)c21 (stereo not drawn)	?	-22%	2%	-4%	-22%	-1%
CCOC(=O)C(Sc1nn(C)c(=S)s1)C(C)=O (stereo not drawn)	36%	-8%	?	-1%	50µM*	-9%
COc1ccc(Cl)cc1NC(=O)Cn1nc(C(F)(F)F)c2c1CCC2	-4%	26%	-11%	-6%	.	-4%
Clc1ccc(SCNc2ccccc2Cl)cc1	16%	55%	?	-3%	45µM*	-10%
SMILES	GLS inh	TrxR1 inh	VDR inh	TrxR1 substrate	Sfp inh	GCN5L2 inh
Cc1ccc(-n2nnnc2C(Cl)c2nnnn2-c2ccc(C)cc2)cc1	4%	-2%	25µM*	0%	?	-6%
COc1ccc(-c2ccc([C@H]3[C@H]4C=CC[C@@H](C)[C@@H]4C(=O)N3Cc3ccccc3)c(F)c2)cc1OC	-3%	29%	-16%	17%	22µM*	-14%
COc1cc(NC(=S)Nc2ncccc2C)cc(OC)c1OC	13%	?	-19%	7%	50µM*	3%
COc1cc(NC(=O)CCS(=O)(=O)c2nc(-c3ccc4c(c3)OCO4)cc(C(F)(F)F)n2)cc(OC)c1OC	1%	?	?	-8%	.	-8%
COc1ccc(C2(CNC(C)=O)CCOCC2)cc1OC	6%	10%	-6%	4%	8%	-4%
Cc1ccc(/C(O)=C2/C(=O)C(=O)N(Cc3ccco3)C2c2cccs2)cc1 (stereo not drawn)	0%	-26%[57.1 µM]	8%	2%[57.1 µM]	-19%	-11%
N#Cc1cccc(Nc2ncnc3c2cnn3-c2cccc(Cl)c2)c1	-4%	6%[57.1 µM]	15%	5%[57.1 µM]	.	3%
Cc1ccc(C(C)C)c(OCC(=O)Nc2ccc(C(=O)OC3CCCCC3)cc2)c1	-3%	11%	-12%	6%	.	-6%
CCOC(=O)c1sc2nc(CSc3ccccc3)nc(N3CCCN(C)CC3)c2c1C	11%	0%[57.1 µM]	-19%	-7%[57.1 µM]	50µM*	-4%
O=C1/C(=C/c2ccco2)CCc2ccccc21	1%	-7%	-21%	-10%	56µM*	-16%
COc1ccccc1CN1CCN(Cc2ccco2)CC1	-1%	10%[57.1 µM]	-9%	7%[57.1 µM]	?	17%
CCC12C(=Nc3c(Cl)cccc31)C[C@@H]1CCN3C(=O)CCC[C@H]2[C@H]13 (stereo partly drawn)	-3%	27%	-12%	10%	.	.
CCCn1c(SCC(=O)C(C)(C)C)nc2ccccc21	-2%	-17%	-4%	-7%	56µM*	1%
Cc1ccc(-c2csc(N3CCN(c4cc5c(cc4Cl)nc(C)n5CCN4CCCCC4)CC3)n2)cc1	16%	0%	-22%	-9%	50µM*	-2%
O=C(O)CCCC(=O)Nc1ccccc1SCCS(=O)(=O)c1ccc(Cl)cc1	6%	-12%[57.1 µM]	-17%	9%[57.1 µM]	56µM*	-15%
Cc1ccc(C(=O)Nc2ccc(C(=O)O)cc2)cc1S(=O)(=O)NCc1ccccc1	-1%	11%[57.1 µM]	-3%	-1%[57.1 µM]	9%	-4%
O=C1SC(SC(=Nc2ccccc2)Nc2ccccc2)C(=O)N1c1ccccc1 (stereo not drawn)	-1%	12%	89µM*	1%	-20%	0%
Cc1nc(/C(=N/O)C(N)=O)cs1	34%	30%	-7%	6%	56µM*	0%
COc1cc(/C=C2\C(=O)N(c3ccccc3)N=C2C)ccc1Oc1ccc([N+](=O)[O-])cc1[N+](=O)[O-]	-17%	?	?	-3%	-7%	-8%
COc1ccc(C2CC(c3cccs3)=NN2C(=O)CCl)cc1OC (stereo not drawn)	7%	7.9µM*	-8%	0%	16%	-5%
O=C(c1ccccc1)c1ccc(OCC(O)CNCc2cccc(Cl)c2)cc1 (stereo not drawn)	-7%	16%[57.1 µM]	7%	-18%[57.1 µM]	89µM*	-7%
